Measured values: PubChem BioAssay AID1117361 (Southern Research Institute, 2015)
Out of some 3,600 compounds screened, about 900 (25%) were called active. The list is a sample of the results. Measured potencies and affinities stand elsewhere. A number with no mark means an inactive call. How the calls were made is not given here.

Target: Protein Tat (Human immunodeficiency virus type 1 group M subtype B (isolate HXB2)) (UniProt P04608)
Assay: HIV-1 Tat–TAR interaction blockers – biochemical, fluorescence polarization, FAM-labeled TAR RNA, counter-screen for Vif-APOBEC3G degradation inhibitor project, dose response (AID 1117361)
Details: Tat-TAR RNA binding; series mostly up to 100 µM; inhibition: at the top concentration

**Q.** For `O=C1N(Cc2cccnc2)C[C@@H]2C[C@@H](c3ccc4nsnc4c3)N3CCC[C@@]123`, which “inhibition” value is on record?
**A.** Its value is 5.77%.

**Q.** `COc1cccc(C(=O)N2CCN(Cc3nc(CC4CC4)no3)CC2)c1` was tested. Which “inhibition” value did it give?
**A.** The value was 1.65%.

**Q.** With `O=C1CCCC(O)=C1C=Nc1ccc(O)cc1` as the compound, how does the “inhibition” value read?
**A.** The value was 21.1%.

**Q.** How did the “inhibition” value turn out when `COc1ccc(N=CC2=C(O)CCCC2=O)cc1` was run?
**A.** Its value is 3.38%.

**Q.** With `CC1CN(C(=O)COC(=O)Cc2ccc(Cl)cc2)CC(C)O1` (centres undefined) as the compound, how does the outcome read?
**A.** Its outcome is “inactive”.

**Q.** For `CCCCn1c(C)nc2c(=O)n(C)c(=O)[nH]c21`, which “inhibition” value is on record?
**A.** Its value is 4.05%.

**Q.** Which outcome does the source give for `CCN(CC)CCN1C(=O)C(=O)/C(=C(/O)c2ccc(C)cc2)C1c1ccncc1` (centres undefined) here?
**A.** The outcome was “inactive”.

**Q.** With `CN(C1CCCCC1)S(=O)(=O)c1cccc(C(=O)OCC(=O)NC2CCCc3ccccc32)c1` (centres undefined) as the compound, how does the outcome read?
**A.** The outcome was “inactive”.

**Q.** Which “inhibition” value does the source give for `CCCc1nc2ccccc2c(C(=O)OCC(=O)N2CCc3ccccc32)c1CC` here?
**A.** Its value is 4.09%.

**Q.** `CC(OC(=O)/C=C/c1ccco1)C(=O)NC1CCCCC1` (centres undefined) was tested. Which outcome did it give?
**A.** Its outcome is “inactive”.

**Q.** Which outcome does the source give for `Cc1nc2ccc(NC(=O)c3cc(S(=O)(=O)N4CCOCC4)ccc3C)cc2s1` here?
**A.** The outcome was “inactive”.

**Q.** Which “inhibition” value does the source give for `COc1ccc(OCCOC(=O)c2cccc(-n3cnnn3)c2)cc1` here?
**A.** The value was 8.78%.

**Q.** For `COc1ccc(C(C)(C)C)cc1NC(=O)C1C2C=CC(C2)C1C(=O)O` (centres undefined), which outcome is on record?
**A.** The outcome was “inactive”.

**Q.** `O=C(Nc1nc(-c2ccco2)c(-c2ccco2)s1)c1ccc(F)cc1F` was tested. Which “inhibition” value did it give?
**A.** The value was 26.4%.

**Q.** How did the “inhibition” value turn out when `Cc1nc2nc(-c3ccco3)nn2c(C)c1Cl` was run?
**A.** Its value is 5.68%.

**Q.** `CC1CCc2nc(NC(=O)c3ccco3)sc2C1` (centres undefined) was tested. Which “inhibition” value did it give?
**A.** The value was 0.68%.

**Q.** For `c1coc(-c2nc3nc4ccccc4n3nc2-c2ccco2)c1`, which “inhibition” value is on record?
**A.** The value was 3.67%.

**Q.** With `Cc1cc(-c2ccco2)n(-c2ccccc2)n1` as the compound, how does the “inhibition” value read?
**A.** Its value is 19.1%.

**Q.** `O=C1CN(C(=O)COC(=O)c2oc3ccccc3c2COc2ccccc2)c2ccccc2N1` was tested. Which “inhibition” value did it give?
**A.** Its value is 2.7%.

**Q.** For `Cc1cc(C(=O)Nc2c(C)cccc2C)n(-c2ccccc2)n1`, which outcome is on record?
**A.** The outcome was “inactive”.

**Q.** `Cc1ccc(NC(=O)CSc2nnc([C@H](C)NC(=O)OC(C)(C)C)o2)c(C)c1` was tested. Which outcome did it give?
**A.** Its outcome is “inactive”.

**Q.** `Cn1c2ccccc2c2c(C(=O)O)cn(C3CCCC3)c(=O)c21` was tested. Which “inhibition” value did it give?
**A.** Its value is 10.1%.

**Q.** Which “inhibition” value does the source give for `CCC(=O)N1CCc2cc(S(=O)(=O)NCCC(=O)NC3CCCc4ccccc43)ccc21` (centres undefined) here?
**A.** The value was 12.2%.

**Q.** `COc1ccc(N(C(=O)c2ccco2)S(=O)(=O)c2cc(Cl)c(Cl)cc2Cl)cc1` was tested. Which “inhibition” value did it give?
**A.** The value was 2.7%.

**Q.** Which outcome does the source give for `O=C(O)CCC(=O)NNC(=O)CCC(=O)NCc1ccccc1` here?
**A.** Its outcome is “inactive”.

**Q.** With `CC(c1ccccc1)N(C)CC(=O)NC(=O)NCCC1=CCCCC1` (centres undefined) as the compound, how does the outcome read?
**A.** The outcome was “inactive”.

**Q.** With `O=C(NCc1cccs1)c1ccc2c(c1)ncn2C1CCCC1` as the compound, how does the “inhibition” value read?
**A.** The value was 2.05%.

**Q.** How did the outcome turn out when `Cc1cccc2c1N(CCCOc1ccc(C(C)(C)C)cc1)C(=O)C2=O` was run?
**A.** Its outcome is “inactive”.

**Q.** How did the “inhibition” value turn out when `CCOC(=O)c1cc2sc(C)cc2n1CC(=O)N1CCN(C(=O)c2ccco2)CC1` was run?
**A.** The value was 7.43%.

**Q.** For `O=C(CSc1nc2cc(Cl)ccc2s1)N1CCN(C(=O)c2ccco2)CC1`, which “inhibition” value is on record?
**A.** The value was 8.78%.

**Q.** For `COc1ccccc1CN(C)C(=O)CN1CCN(C(=O)c2cccs2)CC1`, which “inhibition” value is on record?
**A.** The value was 3.3%.

**Q.** With `Cc1nn(-c2ccccc2)c(C)c1/C=N/NC(=O)c1cc(-c2ccccc2)n[nH]1` as the compound, how does the “inhibition” value read?
**A.** The value was 4.09%.

**Q.** `COc1ccccc1NS(=O)(=O)c1cccc2cccnc12` was tested. Which “inhibition” value did it give?
**A.** The value was 4.05%.

**Q.** Which “inhibition” value does the source give for `Cn1c(=O)cc(NCc2ccccc2)[nH]c1=O` here?
**A.** Its value is 4.05%.

**Q.** `O=C(NCC1CCCO1)C1CCCN(Cc2cnn(-c3ccccc3)c2-n2cccc2)C1` (centres undefined) was tested. Which “inhibition” value did it give?
**A.** The value was 5.41%.

**Q.** Which outcome does the source give for `Cc1ccc2[nH]c(=O)c(CN(Cc3ccco3)C(=O)c3ccncc3)cc2c1` here?
**A.** Its outcome is “inactive”.

**Q.** With `COc1ccc2nc3oc(C(=O)N4CCCCC4)cc3cc2c1` as the compound, how does the “inhibition” value read?
**A.** Its value is 1.36%.

**Q.** Which “inhibition” value does the source give for `Cc1ccc(NC(=O)COc2ccccc2C(=O)Nc2ccccc2)cc1Cl` here?
**A.** The value was 7.5%.

**Q.** With `O=C(CCCCCCC(=O)NCc1ccccc1)NCc1ccccc1` as the compound, how does the “inhibition” value read?
**A.** The value was 8.35%.

**Q.** `COc1cc(NC(=O)Cc2ccccc2)cc(OC)c1` was tested. Which “inhibition” value did it give?
**A.** The value was 4.77%.

**Q.** `CC(C)Cn1c2c(c(O)c(C(=O)Nc3nccs3)c1=O)CCCC2` was tested. Which outcome did it give?
**A.** Its outcome is “inactive”.

**Q.** How did the outcome turn out when `COc1ccc(-c2[nH]c3ccccc3c2SCCN)cc1` was run?
**A.** The outcome was “inactive”.

**Q.** How did the “inhibition” value turn out when `Cc1nnc(N2CCc3ccccc3C2)[nH]c1=O` was run?
**A.** Its value is 8.87%.

**Q.** For `CCS(=O)(=O)N1CCC(C(=O)NCc2cccc(OC)c2)CC1`, which outcome is on record?
**A.** The outcome was “inactive”.

**Q.** `COc1cccc(CC(=O)Nc2nccs2)c1` was tested. Which “inhibition” value did it give?
**A.** The value was 0.68%.

**Q.** How did the “inhibition” value turn out when `O=C(Cn1cnc2ccccc2c1=O)c1cccs1` was run?
**A.** Its value is 4.09%.

**Q.** How did the outcome turn out when `CN(C)c1nc(N)nc(CSc2ncc(Cl)cc2Cl)n1` was run?
**A.** The outcome was “inactive”.

**Q.** With `Cc1ccccc1CCNC(=O)c1ccc(Cl)c(S(=O)(=O)N2CC(C)OC(C)C2)c1` (centres undefined) as the compound, how does the outcome read?
**A.** Its outcome is “inactive”.

**Q.** `COc1ccccc1-n1cnc2cc(NCc3cccs3)ccc21` was tested. Which “inhibition” value did it give?
**A.** The value was 2.7%.

**Q.** For `COc1ccc(S(=O)(=O)N2CCCCCC2)cc1C(=O)OCC(=O)NC(N)=O`, which “inhibition” value is on record?
**A.** The value was 1.35%.

**Q.** `CSc1nc2ccc3nc(NC(=O)c4cccs4)sc3c2s1` was tested. Which “inhibition” value did it give?
**A.** Its value is 15.5%.

**Q.** With `Cn1c(NC(=O)c2cccs2)cc(=O)n(C)c1=O` as the compound, how does the outcome read?
**A.** Its outcome is “inactive”.

**Q.** `COc1cccc(C(=O)CSc2nc3ccccc3n2CC(=O)N2CCOCC2)c1` was tested. Which outcome did it give?
**A.** The outcome was “inactive”.

**Q.** With `CCCCCCn1c(SCC(=O)c2c(N)n(C)c(=O)n(C)c2=O)nc2ccccc21` as the compound, how does the “inhibition” value read?
**A.** Its value is 4.05%.

**Q.** With `CN(CC(=O)NCCc1ccccc1)S(=O)(=O)c1cccs1` as the compound, how does the “inhibition” value read?
**A.** Its value is 6.76%.

**Q.** Which “inhibition” value does the source give for `O=C1CCCC2=C1C(c1ccco1)Nc1ccc3ccccc3c12` (centres undefined) here?
**A.** Its value is 1.67%.

**Q.** Which “inhibition” value does the source give for `COc1ccc(C2CC(=O)N3CN(c4ccc(C)c(Cl)c4)CSC3=C2C#N)cc1` (centres undefined) here?
**A.** Its value is 22.3%.

**Q.** Which “inhibition” value does the source give for `COc1ccc(Br)cc1C1CC(=O)N2CN(Cc3ccccc3)CSC2=C1C#N` (centres undefined) here?
**A.** The value was 16.2%.

**Q.** With `CCOC(=O)CCN(Cc1sccc1C)S(=O)(=O)c1ccc(F)cc1` as the compound, how does the “inhibition” value read?
**A.** Its value is 10.8%.

**Q.** With `Cc1ccnc(NC(=O)c2ccc(Cl)c(S(=O)(=O)N3CCCC3)c2)c1` as the compound, how does the outcome read?
**A.** Its outcome is “inactive”.

**Q.** For `COc1ccc(NC(=O)Cn2c(=O)sc3ccccc32)cc1`, which outcome is on record?
**A.** Its outcome is “inactive”.

**Q.** With `COc1ccc(Cc2nnc(NC(=O)CSc3ccccc3)s2)cc1` as the compound, how does the outcome read?
**A.** Its outcome is “inactive”.

**Q.** For `C[C@@H]1CCCCO[C@H](CN(C)C(=O)c2ccccc2)[C@@H](C)CN([C@H](C)CO)C(=O)c2cc(NC(=O)NC3CCCCC3)ccc2O1`, which “inhibition” value is on record?
**A.** Its value is 3.01%.

**Q.** `CCOc1ccc(-n2c(=O)c3c(C)c(C)sc3n(CC(=O)NCc3ccco3)c2=O)cc1` was tested. Which “inhibition” value did it give?
**A.** Its value is 8.87%.

**Q.** With `Cc1cccc(NC(=O)Cn2c(=O)n(Cc3ccco3)c(=N)c3c4c(sc32)COC(C)(C)C4)c1` as the compound, how does the outcome read?
**A.** Its outcome is “inactive”.

**Q.** For `CCOC(=O)c1cc([N+](=O)[O-])cc([N+](=O)[O-])c1Sc1ncnc2nc[nH]c12`, which outcome is on record?
**A.** Its outcome is “inactive”.

**Q.** With `CCCCn1c(N)c(N(CCC(C)C)C(=O)C2=NN(c3cc(C)ccc3C)C(=O)CC2)c(=O)[nH]c1=O` as the compound, how does the “inhibition” value read?
**A.** The value was 2.34%.

**Q.** With `CC(=O)N(C1=C(Cl)C(=O)c2ccccc2C1=O)c1ccc(C(=O)O)cc1` as the compound, how does the outcome read?
**A.** Its outcome is “inactive”.

**Q.** For `CCC(C(=O)OCC(=O)Nc1ccc(SC(F)F)cc1)c1ccccc1` (centres undefined), which “inhibition” value is on record?
**A.** The value was 15.7%.
